Screens (PubChem)
Sampled rows, rich in hits. Any-hit rate of the full collection: about 1.3%.
Gli-Sufu block – antagonists of Gli-Sufu signaling; Sufu-KO-LIGHT fibroblasts, Gli luciferase reporter luminescence; inhibition, % at 5 µM; 340,000 compounds, 0.74% hits; AID 588413;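 active = inhibition above about 55%, limit read from the data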
NCOA2 inhibitor – inhibits human steroid receptor coactivator 2 | Q15596 | HEK293 GAL4-SRC2 luciferase reporter, luminescence | inhibition, % at 9 µM | AID 651957 | 370,000 compounds, 0.17% hits;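 active = inhibition above the mean inhibition of all tested compounds plus 3 SD, set per campaign, cut at about 52% in these data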
SRC3 inh – human NCOA3 inhibition | Q9Y6Q9 | HEK293 GAL4-SRC3 luciferase reporter, luminescence | inhibition, % at 3.6 µM | 360,000 compounds, 0.17% hits;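 active = inhibition above a per-campaign cutoff, the mean of all compounds plus 3 SD, cut at about 60% in these data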;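 also: higher means less SRC3-driven luciferase light from the GAL4 reporter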
SRC1 inh – inhibits human SRC1 coactivator | 360,000 compounds, 0.12% hits | Q15788 | AID 588354 | inhibition, % at 3.6 µM | HEK293 GAL4-SRC1 luciferase reporter, luminescence;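 active = inhibition above the campaign mean plus 3 SD, with each screening campaign given its own cutoff, cut at about 60% in these data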
NR5A2 inv ag – suppresses constitutive activity of human LRH-1; O00482; HEK293T StAR-luciferase reporter, LRH-1 transfected, 24 h; inhibition, % at 3.6 µM; 360,000 compounds, 0.13% hits; AID 602396;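 active = inhibition above the mean inhibition of all tested compounds plus 3 SD, cut at about 73% in these data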
COUP-TFII inh – inhibitors of human COUP-TFII (NR2F2); 370,000 compounds, 0.7% hits; P24468; inhibition, % at 8.6 µM; AID 686940; HEK293T NGFI-A luciferase reporter, luminescence;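 active = inhibition above a per-plate cutoff, mean inhibition of test wells between control levels plus 3 SD, cut at about 38% in these data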;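 also: cells cotransfected with COUP-TFII expression vector driving the NGFI-A reporter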
Target sequence (P24468 whole entry, looked up): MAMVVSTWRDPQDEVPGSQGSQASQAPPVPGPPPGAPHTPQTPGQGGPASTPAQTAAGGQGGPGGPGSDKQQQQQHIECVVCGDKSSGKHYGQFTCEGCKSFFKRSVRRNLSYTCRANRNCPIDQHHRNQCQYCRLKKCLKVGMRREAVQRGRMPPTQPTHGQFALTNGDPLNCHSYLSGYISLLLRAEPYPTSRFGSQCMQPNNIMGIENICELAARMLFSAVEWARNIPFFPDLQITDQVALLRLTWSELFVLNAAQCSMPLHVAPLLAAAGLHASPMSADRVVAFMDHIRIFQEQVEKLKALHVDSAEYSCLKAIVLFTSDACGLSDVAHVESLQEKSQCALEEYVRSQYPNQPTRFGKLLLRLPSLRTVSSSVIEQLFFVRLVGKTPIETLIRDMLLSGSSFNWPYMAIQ
Gli-Sufu confirm – confirmation of Gli-SUFU pathway antagonists; shares compounds with Gli-Sufu block; Sufu-KO-LIGHT cells, Gli luciferase reporter, luminescence; inhibition, % at 5 µM; 2,500 compounds, 40% hits; AID 602428;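 active = mean inhibition at 5 µM reaching about 45%, limit read from the data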
SufuKO cytotox – counter-screen for Gli-SUFU antagonists: cytotoxicity; shares compounds with Gli-Sufu block; Sufu-KO-LIGHT cells cytotoxicity, ATP luminescence; cytotoxicity, % at 5 µM; 2,500 compounds, 32% hits;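 active = mean cytotoxicity at 5 µM above about 25%, limit read from the data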;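 also: cells exposed to compound overnight for roughly 16 to 18 hours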
Wnt3a cs – inhibits Wnt3a reporter, counter-screen for Gli-SUFU antagonists | shares compounds with Gli-Sufu block | Wnt-LIGHT cells, Wnt3a-driven luciferase reporter, luminescence | inhibition, % at 6.25 µM | 2,500 compounds, 20% hits | AID 651995;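 active = mean inhibition above about 25%, limit read from the data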
Large screens that a line does not name were inactive (follow-up assays come after a bar, where shown).

CNP1(NC)=NC(C(F)(F)F)=NC(C(F)(F)F)=N1	Gli-Sufu block 56.0 | Gli-Sufu confirm inactive | SufuKO cytotox inactive | Wnt3a cs inactive
C[N+]1=C(N)NC2=C3CCCCC3ONC2C1 (centres undefined)	none (no result: Gli-Sufu block, NCOA2 inhibitor, SRC3 inh, SRC1 inh, NR5A2 inv ag)
C[n+]1c(-c2ccccc2)cc(CCCCc2cc(-c3ccccc3)[n+](C)c(-c3ccccc3)c2)cc1-c1ccccc1	none
O=C(CF)NC(NC(=S)Nc1ccccc1O)C(Cl)(Cl)Cl (centres undefined)	Gli-Sufu block 86.7 | Gli-Sufu confirm inactive | SufuKO cytotox inactive | Wnt3a cs inactive
C#CCNc1ccncc1S(=O)(=O)NC(=O)NC(C)C	Gli-Sufu block 56.9 | Gli-Sufu confirm inactive | SufuKO cytotox inactive | Wnt3a cs inactive
CN1CCN(c2ccc(S(C)(=O)=O)cc2[N+](=O)[O-])CC1	none
CN1/C(=C\C=Nc2ccccc2)C(C)(C)c2ccccc21	Gli-Sufu block 59.4 | Gli-Sufu confirm 59.4 | SufuKO cytotox 27.1 | Wnt3a cs inactive
C=C1C(C)C2C(Cc3ccccc3)NC(=O)C23C(OC(C)=O)C=CC(C)(O)CC(C)CC=CC3C1O (centres undefined)	none
Nc1ccc(C2(c3ccc(N)cc3)CN3CCC2CC3)cc1	Gli-Sufu block 71 | Gli-Sufu confirm inactive | SufuKO cytotox inactive | Wnt3a cs inactive
COC1/C=C/C=C(\C)Cc2cc(O)c(Cl)c(c2)N(C)C(=O)CC(OC(=O)C(C)C)C2(C)OC2C(C)C2CC1(O)NC(=O)O2 (centres undefined)	none | Gli-Sufu confirm 60.8 | SufuKO cytotox 58.1 | Wnt3a cs inactive
COc1ccc2c(c1OC)CN1CCc3cc4c(cc3[C@H]1C2)OCO4	none (no result: NCOA2 inhibitor, COUP-TFII inh)
COc1cc2c(c(OC)c1OC)-c1ccc(O)c(=O)cc1C(NC(C)=O)CC2 (centres undefined)	Gli-Sufu block 61.4 | Gli-Sufu confirm 65.9 | SufuKO cytotox 60.9 | Wnt3a cs 29.2
Cc1cccc(C)c1OP(N)(=O)OCC(F)(F)F (centres undefined)	none
COc1ccc2c(c1)C(NC(C)=O)CCc1cc(OC)c(OC)c(OC)c1-2 (centres undefined)	none | Gli-Sufu confirm 50.4 | SufuKO cytotox 64.2 | Wnt3a cs inactive
COc1cc(C2c3cc4c(c(O)c3CC3COC(=O)C32)OCO4)cc(OC)c1OC (centres undefined)	Gli-Sufu block 62.3 | Gli-Sufu confirm 57.4 | SufuKO cytotox 63.5 | Wnt3a cs inactive
O=C(NC(CCC(O)CO)P(=O)(Oc1ccccc1)Oc1ccccc1)OCc1ccccc1 (centres undefined)	none (no result: Gli-Sufu block, SRC3 inh, SRC1 inh, NR5A2 inv ag)
C[C@]12CCC3C(CC[C@H]4C[C@@H](O)CC[C@]34C)C1CCC2=O (some centres undefined)	none (no result: NCOA2 inhibitor, COUP-TFII inh)
CN1CC[C@@H]2CN[C@H](c3ccccc3)C[C@@H]21	none (no result: Gli-Sufu block, SRC3 inh, SRC1 inh, NR5A2 inv ag)
C[C@]12CC[C@@H](O)CC1=CCC1C2CC[C@@]2(C)C1C[C@@H](F)[C@H]2O (some centres undefined)	none
C=C1C(=O)O[C@H]2[C@H]1[C@H](OC(=O)CC(=O)O[C@@H]1C[C@@H](C)[C@@H]3C=CC(=O)[C@@]3(C)[C@H]3OC(=O)C(=C)[C@H]13)C[C@@H](C)[C@H]1C=CC(=O)[C@]12C	none | Gli-Sufu confirm inactive | SufuKO cytotox 34.5 | Wnt3a cs inactive
CC(C)(OOC1(c2ccccc2)NC(=O)c2ccccc21)c1ccccc1 (centres undefined)	none (no result: Gli-Sufu block, SRC3 inh, SRC1 inh)
CN1C(=O)C(=Cc2ccccc2Oc2ccc(Cl)cc2)C(=O)N(C)C1=O	none | Gli-Sufu confirm inactive | SufuKO cytotox inactive | Wnt3a cs inactive
CN[C@@H](C)[C@@H](O)c1ccccc1	none
N#CCCC#N	none (no result: Gli-Sufu block, SRC3 inh, SRC1 inh, NR5A2 inv ag)
COc1ccc(OC)c(CC(=O)O)c1	none
Cc1cc(/C=C2\C(=O)NC(=O)N(c3ccc(Cl)cc3)C2=O)c(C)n1-c1sc2c(c1C#N)CCCC2	none | Gli-Sufu confirm 55.5 | SufuKO cytotox 46.8 | Wnt3a cs inactive
CNc1ccc2oc(C[C@H]3O[C@@]4(CC[C@H]3C)O[C@H]([C@H](C)C(=O)c3ccc[nH]3)[C@H](C)C[C@H]4C)nc2c1C(=O)O	Gli-Sufu block 83.1
O=C(NC(=O)N1CCC2(CC1)OCCO2)c1ccc(Cl)cc1	Gli-Sufu block 64.8 | Gli-Sufu confirm inactive | SufuKO cytotox inactive | Wnt3a cs inactive
Brc1ccc(-[n+]2c(-c3ccccc3)cc(-c3ccccc3)cc2-c2ccccc2)cc1	Gli-Sufu block 56.1 | Gli-Sufu confirm 78.9 | SufuKO cytotox inactive | Wnt3a cs inactive
C[N+]1=C(/C=C/Nc2ccccc2)C(C)(C)c2ccccc21	Gli-Sufu block 63 | Gli-Sufu confirm 66 | SufuKO cytotox 26 | Wnt3a cs inactive
CN1C(=O)C(=Cc2ccccc2OCc2ccc(Cl)cc2)C(=O)N(C)C1=O	none
COc1ccccc1N1CCN(Cc2ccc(Br)s2)CC1	Gli-Sufu block 57.9 | Gli-Sufu confirm inactive | SufuKO cytotox inactive | Wnt3a cs inactive
O=C(NP(=O)(N1CC1)N1CC1)c1cc(I)ccc1I	none
Cc1nc2ccccc2c(=O)n1-c1ccc(F)cc1F	none
CC1Oc2cc3c(-c4c(O)cc(O)c5c(O)c6c(cc45)OC(C)C(C)C6=O)c(O)cc(O)c3c(O)c2C(=O)C1C (centres undefined)	Gli-Sufu block 67.6 (no result: NCOA2 inhibitor, COUP-TFII inh)
CCOC(=O)CC[C@@H]1CC[C@]2(CCCN(Cc3cccnc3)C2)O1	none (no result: Gli-Sufu block, SRC3 inh, SRC1 inh, NR5A2 inv ag)
O=S(=O)(c1ccc(Cl)cc1)N1Cc2ccccc2-n2nncc2C1	none (no result: Gli-Sufu block)
O=C(Nc1ccccc1)c1cccn(Cc2ccccc2)c1=O	none
O=C1NCN(c2ccccc2)C12CCN(C(c1ccnc3ccccc13)c1nnnn1C1CCCCC1)CC2 (centres undefined)	none (no result: Gli-Sufu block)
O=C1NC(=S)NC(=O)C1=Cc1ccc(OCC(=O)N2CCCC2)cc1	none
CCCC/C(=N\O)c1c[nH]c2ccccc12	none
